# ELG1 genotox: inducers of genotoxicity in HEK293T ELG1-luciferase cells; HEK293T ELG1-luciferase reporter, luminescence, 16 h; Potency, µM (titrated, usually from 46 µM), actives largely listed as activators; 1.3% of 330,000 active; note: nearly all actives have a fitted effect of over 60% in size
#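 16 hr compound incubation (37 °C, 5% CO2) of HEK293T cells carrying luciferase-tagged ELG1; luciferase then measured by ONE-Glo luminescence after 30 min at RT.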
# ELG1 DNA repair: ELG1-dependent DNA repair inhibition; HEK293T ELG1-luciferase reporter, luminescence, 16 h; DNA damage induced by 5-fluorouridine; Potency, µM (highest dose often 46.1 µM), usual class: inhibitors; 2.3% of 330,000 active; note: nearly all actives have a fitted effect of over 55% in size
#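 Step one: seed 2,000 cells per well. Step two: pin-transfer compound or DMSO alongside 5-fluorouridine. Step three: incubate 16 hr, 37 °C, 5% CO2. Step four: add ONE-Glo, wait 30 min, read luminescence.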
# NPC1 promoter act: activators of NPC1 promoter | Huh7 NPC1 promoter luciferase reporter, 24 h | Potency, µM (top dose mostly 9.22 µM), actives largely listed as activators | 2.4% of 320,000 active | AID 485313; note: nearly all actives have a fitted effect of over 60% in size
#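 Compounds in DMSO were transferred onto Huh7 NPC1-luciferase reporter cells pre-incubated 2 h; after 24 h at 37 °C, Amplite reagent was dispensed and luminescence recorded 10 min later.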
# Rab9 prom act: activates the Rab9 promoter; Huh7 Rab9 promoter-luciferase reporter, luminescence, 24 h; 2.8% of 320,000 active; Potency, µM (doses to about 9.22 µM), actives largely listed as activators; AID 485297; note: nearly all actives have a fitted effect of over 60% in size
#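 Promoter activation is measured as luciferase luminescence in Huh7 cells stably transfected with a Rab9 promoter–luciferase construct, following 24 h compound exposure at 37 °C and 10 min reagent incubation at ambient temperature.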
# FLuc counter: firefly luciferase modulation, counter-screen for miR-21 project; P08659; purified FLuc, Km substrates, luminescence inhibition; Potency, µM (top dose mostly 57.5 µM), most hits filed as inhibitors; 6.9% of 360,000 active; note: nearly all actives have a fitted effect of over 55% in size
# Target sequence (P08659 whole entry, looked up): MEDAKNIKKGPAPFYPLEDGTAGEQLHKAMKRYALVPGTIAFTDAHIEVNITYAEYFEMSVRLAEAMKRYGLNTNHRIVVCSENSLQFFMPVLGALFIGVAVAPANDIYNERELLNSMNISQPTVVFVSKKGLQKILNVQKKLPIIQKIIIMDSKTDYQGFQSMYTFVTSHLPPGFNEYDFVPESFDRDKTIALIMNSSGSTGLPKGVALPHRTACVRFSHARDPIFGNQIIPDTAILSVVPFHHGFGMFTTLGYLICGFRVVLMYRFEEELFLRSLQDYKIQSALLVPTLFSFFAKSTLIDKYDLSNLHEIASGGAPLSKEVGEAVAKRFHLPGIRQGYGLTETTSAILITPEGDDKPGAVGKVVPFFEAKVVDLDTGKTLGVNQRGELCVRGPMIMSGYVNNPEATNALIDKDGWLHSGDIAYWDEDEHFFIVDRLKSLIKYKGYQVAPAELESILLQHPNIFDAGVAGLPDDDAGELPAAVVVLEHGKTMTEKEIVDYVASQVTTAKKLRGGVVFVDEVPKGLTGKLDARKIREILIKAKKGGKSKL
#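 Purified P. pyralis luciferase (10nM final) with 10uM D-luciferin and 10uM ATP (Km levels) in 50mM Tris acetate pH 7.5, 10mM Mg acetate, 0.01% Tween-20, 0.05% BSA; qHTS 6-point titration, ~60 µM downward; luminescence read.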
# SMN2 splice up: increases expression of the SMN2 splice variant; HEK293 SMN2-luciferase splicing reporter, luminescence, 30-36 h; Potency, µM (doses to about 46.1 µM), actives largely listed as activators; 2.8% of 210,000 active; note: nearly all actives have a fitted effect of over 55% in size
#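 HEK293 cells carry an SMN2 […]–luciferase reporter in which exon 7 inclusion puts luciferase in frame. Cells were plated 10-12 h before compound addition, then incubated 30-36 h at 37C. ONE-Glo luminescence was read; sodium butyrate at 4.5 mM final served as control.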
# Hits are given with their value; . = inactive; ? = inconclusive; / = no result shown; [ ] = another dose, or the depositor's remark. Rows were chosen to be rich in hits. Some 9.4% of all compounds tested hit in one or more screens of this group. Calls come from the whole dose curve; as a rule, active = well fitted curve in the direction sought with a large enough effect; inconclusive = small, poorly fitted or top-dose-only effect, or another doubt; inactive = no such curve, though single readings can be large; an effect the other way counts as inactive or inconclusive.
SMILES,ELG1 genotox,ELG1 DNA repair,NPC1 promoter act,Rab9 prom act,FLuc counter,SMN2 splice up
OCCNc1nc(Nc2cccc(O)c2)nc2ccccc12,.,?,.,.,?,/
COc1ccc(CCNC(=O)C(=O)NCC2CCCN2S(=O)(=O)c2ccc(OC)cc2)cc1 (centres undefined),.,21µM,.,.,.,/
Cn1c(C2CCCCC2)nc2ccccc21,.,.,.,.,.,/
COc1ccc(OC)c(NC(=O)c2c(NCc3ccc(OC)c(OC)c3)sc3c2CCC(C)C3)c1 (centres undefined),/,/,/,/,.,/
COc1ccc(-c2nnc(SCC#CCO)o2)cc1OC,.,.,.,.,.,.
Cc1nc2c(C)cccc2cc1C(=O)N/N=C/c1ccc(O)cc1,.,.,.,.,?,.
CCn1c(SCC(=O)Nc2nccs2)nnc1-c1ccc(S(=O)(=O)N2CCCCCC2)cc1,.,21µM,.,.,.,.
O=C(c1ccccc1)c1cnc(-c2ccccc2)s1,2.1µM,?,0.5µM,0.32µM,1.2µM,13µM
Cc1ccccc1NC(=O)c1ccc2[nH]c(C)c(C)c2c1,/,/,/,/,21µM,/
CC1CCc2c(C(=O)NCc3ccccn3)csc2C1 (centres undefined),?,?,?,.,21µM,?
C/C(=C\C(=O)c1ccc(Cl)cc1)Nc1ccc(N2CCOCC2)cc1,.,.,.,.,.,.
COc1ccc(OCc2cc(C(=O)NC(C)Cc3ccccn3)no2)c(Cl)c1 (centres undefined),.,?,.,.,12µM,/
CCc1cccc(NC(=O)c2ccc(Br)o2)c1,.,?,.,.,.[2.3 µM],.
CCc1nnc2sc(-c3ccc(NC(=O)c4ccc5c(c4)OCCO5)cc3)nn12,.,5.8µM,.,.,.,.
O=C(Nc1ccc(NC(=O)C2CC2)cc1)c1ccco1,13µM,?,3.2µM,1.8µM,19µM,/
COc1ccc(-n2nc(C(=O)NCC(=O)N3CCN(Cc4ccc5c(c4)OCO5)CC3)c3ccccc3c2=O)cc1OC,.,?,.,.,.,.
CC(=O)c1c(C)n(-c2cccc(Cl)c2)c2ccc(OC(=O)c3ccccc3)cc12,/,/,/,/,.,.
COc1ccc(OC)c(N(CC(=O)NCc2ccccc2)S(=O)(=O)c2ccccc2)c1,/,/,/,/,.,.
CCOC(=O)c1ccc(OCC2c3cc(OC)c(OC)cc3CCN2C(=O)c2ccc(S(=O)(=O)N3CCCC3)cc2)cc1 (centres undefined),/,/,/,/,.,/
Cc1ccc(N(C)C(=O)C2CCN(S(=O)(=O)c3c(C)noc3/C=C/c3c(C)cc(C)cc3C)CC2)cc1,/,/,/,/,.,/
CC(Cc1cccs1)NC(=O)Nc1ccccc1 (centres undefined),.,?,.,.,?,.
O=C(O)/C(=C1\OC(=O)c2ccccc21)c1ccccc1,.,.,.,.,27µM,.
O=[N+]([O-])c1ccc(N=Nc2ccc(O)cc2O)cc1,.,.,.,.,6µM,.
COc1cc(-c2nc3ccccc3s2)ccc1O,?,?,.,?,8.5µM,?
CCn1c(-c2ccccc2)csc1=Nc1ccc(O)cc1,?,?,2.8µM,2.2µM,8.5µM,?
SMILES,ELG1 genotox,ELG1 DNA repair,NPC1 promoter act,Rab9 prom act,FLuc counter,SMN2 splice up
CCCCC(=O)Nc1cccc(-c2nnc(-c3ccccc3)o2)c1,.,?,.,.,?,?
CCOc1ccc(CNCc2c(C(=O)O)c(C)n(Cc3ccc(C)cc3)c2C)cc1,/,/,/,/,.,.
COc1ccc(N2CCN(C(=O)c3ccc(COc4ccc([N+](=O)[O-])cc4)o3)CC2)cc1,.,20.6µM,.,.,.,/
Cc1cc2oc(=O)c(CC(=O)NCCCN(C)C)c(C)c2c2occ(C(C)(C)C)c12,.,?,.,.,?,/
O=C(Nc1ccccc1C(=O)O)c1ccc2c(c1)C(=O)N(c1cccc([N+](=O)[O-])c1)C2=O,.,.,.,.,27µM,/
Cc1ccc(S(=O)(=O)c2nnn3c2nc(NCc2ccccc2Cl)c2sccc23)cc1,/,/,/,/,.,/
CCN(C(=O)c1cn(-c2cccc(OC)c2)c(=O)c2ccccc12)c1ccccc1C,/,/,/,/,.,/
CCN1CCN(C(=O)/C=C/c2ccc(C)cc2)CC1,.,.,.,.,.,/
Oc1ccc(Cc2cc(Cl)cc(Cl)c2O)cc1Cl,/,/,/,/,/,.[9.22 µM]
CCOC(=O)c1cc(-c2ccc(F)cc2)n(CCC(=O)NCc2ccc(C)cc2)c1C,/,/,/,/,.,/
CN1CCc2c(sc(/N=C/c3cc(Cl)ccc3O)c2C#N)C1,16µM,?,.,?,2.4µM,/
CCc1ccc(C(=O)Nc2nc(C)cs2)s1,?,?,.,.,0.953µM,/
COc1cc(/C=C2/C(=O)NN(c3cccc(Cl)c3)C2=O)cc(OC)c1O,.,.,.,.,21µM,/
CCCCN(CC)C(=O)c1ccc2c(c1)NC(=O)c1ccccc1S2,/,/,/,/,.,.
COCCCNC(=O)CSc1nc2nc(C)c(Cc3ccccc3Cl)c(C)n2n1,/,/,/,/,.,.
COc1cc(C)ccc1OCCSc1nc2ccc(NC(=O)c3cccs3)cc2s1,/,/,/,/,.,/
CC(=O)N1N=C(c2cccc(Cl)c2)OC1c1ccc(C(C)C)cc1 (centres undefined),18µM,?,.,.,24µM,.
Cc1ccc(-c2csc(N=C(N)N)n2)cc1,.,?,?,?,15µM,/
Cc1ccc(CNC(=O)Cn2c3ncccc3c(=O)n2-c2ccc(C)cc2)cc1,/,/,/,/,.,/
COC(=O)CN(C)C(=O)c1ccc2nc(Cc3cccc(Cl)c3)oc2c1,?,?,2.8µM,3.5µM,24µM,/
COc1ccc(NC(=O)CSc2nnc(-c3ccccc3)n2Cc2ccco2)c(OC)c1,.,13µM,.,.,.,.
Cc1cc(Nc2cccc(Br)c2)n2c(nc3ccccc32)c1C#N,/,/,/,/,.,.
Cc1ccc2[nH]c(C)c(/C=N/Nc3nc4ccccc4s3)c2c1,.,.,.,.,?,.
Cc1ccc(C(=O)OCn2ncc(Cl)c(Cl)c2=O)cc1,.,7.3µM,.,.,.,/
O=C(C1=C[C@H](c2ccccc2)C[C@H](OCc2ccc(CO)cc2)O1)N1CCN(Cc2ccc3c(c2)OCO3)CC1,.,8.2µM,.,.,.,/
SMILES,ELG1 genotox,ELG1 DNA repair,NPC1 promoter act,Rab9 prom act,FLuc counter,SMN2 splice up
O=C(COC(=O)CC1CCCC1)Nc1ccc(Cl)cc1,.,?,.,.,30.1µM,/
Clc1nssc1=Nc1ccccc1,.,?,.,.,21.3µM,.
COc1ccc(NC(=O)CCc2c(C)nn(-c3ccc(N4CCCC4)nn3)c2C)cc1Cl,/,/,/,/,21.3µM,/
Cn1c(SCC(=O)N2CCN(c3ccccc3)CC2)nnc1-c1cc2ccccc2o1,.,13µM,.,.,.,.
C=CCN=C1SCC(=O)N1S(=O)(=O)c1ccc(C)cc1,.,.,.,.,.,.
Cc1ccc(-c2csc(NC(=O)c3cccc([N+](=O)[O-])c3)n2)cc1,.,.,.,.,.,.
O=C(Nc1ccc2[nH]ccc2c1)c1cccs1,?,?,1.6µM,2µM,9.5µM,/
COc1ccc(C2CC(=O)N(Cc3ccccc3)c3c2c(C)nn3-c2nc(C)cc(C)n2)c(OC)c1 (centres undefined),/,/,/,/,.,/

# High-throughput results as filed in PubChem BioAssay.
